Experimental data as given in PubChem BioAssay AID504941 (Broad Institute, 2011).
Screen size: about 1,200 compounds; about 170 (14%) were called active. No rule for the calls is given here. The list is a sample of the results. Measured potencies and affinities stand elsewhere.

Assay: E. coli Tat export inhibitors, dose response, cherry-pick, set 2, plate reader (AID 504941)
Settings: E. coli Tat transport reporter; series mostly up to 38 µM; activity change, negative = inhibition: at the top concentration

Activity change, negative = inhibition, inactive:
Cc1onc(C(=O)NCc2ccc(F)cc2)c1[N+](=O)[O-] -1.08%, O=C(CCC1CCCCC1)NCCN1CCOCC1 -15.1%, COCCCN=C(c1ccco1)n1c(=S)nc(-c2ccco2)n(CCCOC)c1=S 3.59%, O=C(CN1CCC(c2nc3ccccc3s2)CC1)NCc1cccs1 12.7%, O=C(Nc1ccc(C(=O)O)cc1)/C(=C\C=C\c1ccccc1)NC(=O)c1ccccc1Br -14.1%, O=C(Nc1cc(S(=O)(=O)N2CCOCC2)ccc1N1CCCC1)c1ccc(Cl)cc1 2.62%, Cc1cc(Oc2nc3c(C)cccn3c(=O)c2/C=C(\C#N)S(=O)(=O)c2ccc(Cl)cc2)ccc1Cl 2.58%, CCOC(=O)C1=C(C)Nc2ncnn2C1c1cc(Br)ccc1F (stereo not drawn) 5.94%, COc1ccc(NC(=O)C2CCN(Cc3cnn(-c4ccccc4)c3-n3cccc3)CC2)cc1OC 21%, Cc1ccn(C(=O)c2ccc(NC(=O)C3CC3)cc2)n1 -12.2%, O=C(CSc1cccc2cccnc12)N/N=C/c1ccncc1 35.7%, Clc1ccccc1CSc1nnc(-c2cccnc2)n1Cc1ccco1 -3.85%, CCN(CC)CC(=O)Nc1ccc(C)cc1C(=O)c1ccccc1 6.54%, COc1ccccc1NC(=O)NCCCCc1ccccc1 -5.9%, COc1ccc(CCNCC(O)COc2c(C)cccc2C)cc1OC (stereo not drawn) 2.06%, COCCNc1nc(N)c([N+](=O)[O-])c(NCC2CCCO2)n1 (stereo not drawn) -13.9%, CCOC(=O)c1sc(-c2ccccc2)cc1NC(=O)Nc1ccc([N+](=O)[O-])cc1 12.2%, O=C1c2cccc3cccc(c23)C(=O)N1CC1CCN(CC(O)COc2ccc3ccccc3c2)CC1 (stereo not drawn) 5.9%, Cc1cccc(OCC(O)Cn2c(=N)n(CCN3CCOCC3)c3ccccc32)c1 (stereo not drawn) -7%, COC(=O)COc1cccc(NC(=O)c2cccc(C)c2)c1 -3.33%, CCCc1[nH]nc2c1C(c1ccc(OC(=O)c3ccco3)cc1)C(C#N)=C(N)O2 (stereo not drawn) 1.36%, O=C1c2ccccc2NC(c2ccc(Cl)cc2Cl)N1O (stereo not drawn) 58.2%, CCOc1cc(/C=N/NC(=O)C(=O)NCc2cccnc2)ccc1O -1.14%, S=c1[nH]nc(-c2cccnc2)n1C1CCCCC1 0.199%, O=S(=O)(NC1CCCCC1)c1ccc(Cl)s1 6.67%, CCC(C)OC1OC(CO)C(O)C(O)C1NC(C)=O (stereo not drawn) 0.148%, C[C@@H]1C(c2ccc(F)cc2)=NN(c2ccccc2)[C@H]1C(=O)N1CCOC1=O 12.3%, O=C(Nc1ccccc1F)C1CCN(C(=O)Cc2ccccc2)CC1 -21.2%, CCN(CC)S(=O)(=O)N1CCC(C(=O)NC2CCCC2)CC1 1.37%, CCOc1cc(C(=O)N2CCCN(C)CC2)cc(OCC)c1OCC 17.2%, COC(=O)c1sc(NC(=O)CSc2nnnn2-c2ccc(C)cc2C)nc1C 13.6%, CN1CC(c2ccccc2Cl)C2(COc3ccccc3C2=O)C12C(=O)Nc1ccccc12 (stereo not drawn) 39.1%, CC1(C)c2ccccc2N2CC(=O)NC21/C=C/c1ccco1 (stereo not drawn) 29.5%, CCc1ccc(C(=O)Nc2ccc(S(=O)(=O)Nc3nc(C)cc(C)n3)cc2)o1 5.66%, Cc1ccc2nc(C(=O)O)c(C(=O)O)nc2c1 18.6%, O=C(Cn1c(=O)oc2cc(S(=O)(=O)N3CCc4ccccc43)ccc21)N1CCCCC1 0.63%, O=C(Cn1nnc(-c2ccccc2)n1)N/N=C/c1cccc([N+](=O)[O-])c1O 35%, COc1ccccc1N(CC(=O)NC1CCCC1)C(=O)c1csnn1 25.7%, Cc1cc(=O)oc2cc(OCC(=O)OCC(=O)N3CCc4ccccc43)ccc12 0.129%, CCCCCCc1ccc(N2C[C@H](Cc3ccccc3)[C@@H](CC(=O)NCc3ccc(OC)cc3)C2=O)cc1 29.2%, CCCOc1cc(C)c(S(=O)(=O)N2CCN(C)CC2)cc1C -6.77%, COc1ccc(OC)c(S(=O)(=O)NCCc2ccccc2)c1 -12.3%, COc1ccc(S(=O)(=O)NCc2ccco2)c2ccccc12 9.03%, COC(=O)C1=CN(C(C)C)C=C(C(=O)OC)C1c1cccc(OC)c1 12.3%, COc1ccc(N2C(=O)C3C4C=CC(C4)C3C2=O)nn1 (stereo not drawn) 2.9%, CCNC(=O)c1ccc(NS(=O)(=O)c2ccccc2)cc1 20.1%, Cc1ccc(-c2cc(C(=O)OCC(=O)N(C)c3c(N)n(Cc4ccccc4)c(=O)[nH]c3=O)c3ccccc3n2)o1 26%, N#CC1=C2SCC(O)(c3ccccc3)N2C(=O)CC1c1ccccc1F (stereo not drawn) -1.97%, COc1cc(NC(=O)C2CC(=O)NC3=C2C(=O)CC(C)(C)C3)c(OC)cc1Cl (stereo not drawn) 18.6%, Cn1c(C(=O)NCc2cccs2)cc2c(=O)n(C)c3ccccc3c21 8.97%, COC(C(=O)Nc1ccnn1C1CCN(Cc2ccc(C)o2)CC1)c1ccccc1 (stereo not drawn) 1.14%, O=C(c1n[nH]c2ccccc12)N1CCOCC1 2.16%, O=C(CSc1cccc[n+]1[O-])Nc1ccccc1C(F)(F)F 12.2%, C/C(Cn1nnc([N+](=O)[O-])n1)=N\NC(=O)c1ccc(O)cc1O 9.9%, CC1CCCCN1S(=O)(=O)c1ccc(NC(=O)c2ccco2)cc1 (stereo not drawn) 2.51%, CCn1c(C)nc2cc(C(=O)N/N=C/c3ccc(OC)c(O)c3)ccc21 -1.99%, COc1cccc(C2C(C(=O)OC(C)C)=C(C)Nc3ncnn32)c1 (stereo not drawn) 6.75%, CCN(CC)S(=O)(=O)c1ccc(=O)n(CC(=O)N2Cc3ccccc3CC2C(N)=O)c1 (stereo not drawn) -7.2%, CC(Sc1nc2ccccc2c(=O)n1C)C(=O)NC1CCCCC1C (stereo not drawn) -7.32%, Cc1nn(Cc2ccccc2Cl)c(C)c1NC(=O)c1ccn(C)n1 -0.679%, Cn1c(=O)oc2cc(S(=O)(=O)NCCN3CCCCCC3)ccc21 -0.08%, CC(C)Sc1nc2c(c(=O)[nH]c(=O)n2C)n1CCc1ccccc1 -6.57%, CCn1c(SCC(=O)Nc2ccc(OC)cc2)nc2c1c(=O)n(C)c(=O)n2C -3.88%, CCOCCOc1nc2c(c(=O)n(C)c(=O)n2C)n1Cc1ccc(C)cc1 9.39%, CN(C)c1nc(NCc2ccccc2)nc(SCC(N)=O)n1 -14.3%, O=C(CN1CCN(c2ccccc2)CC1)N1N=CCC1c1ccccc1 (stereo not drawn) -3.44%, Cc1nc2ccccc2c(=O)n1CCCO 16.5%, Cn1c(-c2ccccc2)cnc1N 7.04%, Cc1c(OCC(=O)NCCCN2CCOCC2)ccc2c1oc(=O)c1ccccc12 0.385%, CC(Sc1ccsc1[N+](=O)[O-])C(=O)N1CCN(c2ccccn2)CC1 (stereo not drawn) 8.43%, N#Cc1ccccc1S(=O)(=O)N1CCN(CC(=O)Nc2ccnn2C2CCCC2)CC1 12.7%, CCN(CC)C(=O)CSc1nc2ccccc2o1 8.86%, COC(=O)c1ccc(C2CC(=O)Nc3cc(OC)c(OC)cc32)cc1 (stereo not drawn) 1.38%, Cc1ccc(S(=O)(=O)N2CCOCC2)cc1NC(=O)c1cc2ccccc2oc1=O 10.6%, Cc1ccc(NC(=O)/C(=C/c2cccc([N+](=O)[O-])c2)NC(=O)C2CCCCC2)c(C)c1 19.2%, COc1ccc(CN2CSC(=S)N(Cc3ccccc3)C2)cc1 0.18%, Nc1cc(N)nc(SCc2ccc(Cl)cc2)n1 2.74%, O=C(CCCCCNC(=O)c1ccccc1)C[N+](=O)[O-] 9.54%, COCCCNc1nc2c(c(=O)[nH]c(=O)n2C)n1CC(O)COc1cccc(C)c1 (stereo not drawn) -25.7%, COc1ccc(NC(=O)c2ccc(Oc3ncccn3)cc2)cc1 9.5%, Cn1c(N)c(C(=O)COC(=O)CCCN2C(=O)c3ccccc3C2=O)c(=O)n(C)c1=O 13.1%, O=C(CN1CCN(c2ccccc2F)CC1)NC(=O)NCc1ccccc1 37.5%, COc1ccc(-c2cc(C(F)(F)F)c3c(n2)sc2c(O)cc(=O)[nH]c23)c(OC)c1 3.85%, Nc1ccccc1S(=O)(=O)NC1=NCCCCC1 7.97%, O=C(NCc1ccccc1)c1nc[nH]c1C(=O)N1CCN(c2ccccc2)CC1 -1.54%, CC(C)(C)OC(=O)NCC(=O)N1CCC(C(=O)O)CC1 0.797%, CC1CCN(C(=O)c2[nH]cnc2C(=O)N[C@@H](C)C(=O)OC(C)(C)C)CC1 -3.97%, CC(=O)Nc1ccc(NS(=O)(=O)c2ccc3ccccc3c2)cc1 17.6%, CCc1ccc(N2CC34C=CC(O3)C(C(=O)OC(C)C)C4C2=O)cc1 (stereo not drawn) 11.4%, COc1ccc(N=Cc2nc(-c3ccccc3)oc2OC(=O)c2ccccc2)cc1 -7.66%, COC(=O)c1c(NC(=O)C(=O)NCCCN2CCOCC2)sc2c1CCCC2 23.1%, Cc1nn2c(SCC(=O)c3cccs3)cc(C(C)(C)C)nc2c1-c1ccccc1 18.4%, O=C(O)c1ccc(NS(=O)(=O)c2cc(C(=O)O)ccc2Br)cc1 -5.5%, CC(C)(C)c1ccc(C(=O)n2cnc3ccccc32)cc1 -4.98%, Cc1ccc(CNC(=O)C2CCCN2C(=O)Nc2ccccc2)cc1 (stereo not drawn) 6.34%, O=C(O)C1CCCCN1S(=O)(=O)c1ccc(Cl)s1 (stereo not drawn) 3.43%, Cc1ccc(-n2nnnc2-c2cnc3cc4c(cc3c2C)OCO4)cc1 5.42%, Cc1ccc2nc(NNC(=O)c3ccc(S(=O)(=O)N4CCc5ccccc5C4)cc3)sc2c1 24.4%, O=C(CSc1nnc(-c2ccccc2)n1C1CCCCC1)N1CCCC1 14.9%, Cc1ccnc(NS(=O)(=O)c2ccc(NS(=O)(=O)c3ccccc3)cc2)n1 -7.87%, O=C(CN(Cc1ccco1)C(=O)c1ccccc1F)Nc1ccccc1C(F)(F)F -17.7%, CCc1cccc2c1NC(=O)C2(O)N1CCCC(C)C1 (stereo not drawn) -0.33%, COc1cccc(C(=O)Nc2cc([N+](=O)[O-])ccc2N2CCN(C)CC2)c1 -5.03%, Cc1cccc(NC(=O)CN(c2ccc(F)cc2)S(C)(=O)=O)c1 19.3%, CS(=O)(=O)N(CC(=O)NC1CCCC1)c1cccc(F)c1 -8.84%, COC(CN(C)C(=O)C1CCCN(S(=O)(=O)c2ccc3c(c2)oc(=O)n3C)C1)OC (stereo not drawn) 6.34%, CCOC(=O)c1c(NC(NC(C)=O)C(Cl)(Cl)Cl)sc(C(C)=O)c1C (stereo not drawn) -6.84%, CC(C)(CO)[C@@H](O)C(=O)NCCC(=O)O -1.7%
